# According to PubChem BioAssay AID652105 (National Center for Advancing Translational Sciences (NCATS), 2013):
# Among all 330,000 compounds or so, about 4,100 (1.2%) were called active. Another 2% or so got no clear call; they are omitted. Only a selection was taken, and actives are over-represented in it overall. Values without a mark were called inactive. Rule for the calls: active = max response of -50% or lower; inconclusive = between -30% and -50%; inactive = -30% or higher.
# Biological target: Phosphatidylinositol 5-phosphate 4-kinase type-2 alpha (Homo sapiens) (UniProt P48426)
# Sequence (P48426 whole entry, looked up): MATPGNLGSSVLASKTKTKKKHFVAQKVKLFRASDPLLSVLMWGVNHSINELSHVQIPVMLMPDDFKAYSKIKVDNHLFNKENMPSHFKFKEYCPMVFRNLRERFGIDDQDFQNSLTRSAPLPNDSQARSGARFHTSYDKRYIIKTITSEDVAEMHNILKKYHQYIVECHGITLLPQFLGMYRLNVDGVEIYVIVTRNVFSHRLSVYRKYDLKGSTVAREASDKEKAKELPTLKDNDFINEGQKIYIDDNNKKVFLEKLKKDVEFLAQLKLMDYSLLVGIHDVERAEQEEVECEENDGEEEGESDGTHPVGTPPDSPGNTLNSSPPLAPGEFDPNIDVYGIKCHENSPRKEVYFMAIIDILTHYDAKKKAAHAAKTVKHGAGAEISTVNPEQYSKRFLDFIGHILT
# Experiment: qHTS for Inhibitors of phosphatidylinositol 5-phosphate 4-kinase (PI5P4K); note: value at the top dose of about 77 µM
# Details: PI5P4Kalpha enzyme, ADP-Glo luminescence, 60 min; stronger effect = lower value
# Method in brief: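 Reactions run in 0.038 M HEPES pH 7.4, 0.28 mM EGTA, 0.1% CHAPS and 5% DMSO, with PI5P4Kalpha, substrate, compound and 5 microM ATP final, one hour at room temperature. Readout is ADP-Glo luminescence.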
# % is set by controls: 0 for no effect and ±100 for the full control effect.
row,Structure (SMILES),max response
1,COc1ccc(OC)c(C(O)c2ncc(-c3cccc(C(F)(F)F)c3)[nH]2)c1 (stereo not drawn),-2.56%
2,O=C(Nc1ccc(S(=O)(=O)N2CCOCC2)cc1)C1CCN(S(=O)(=O)c2ccc(Cl)cc2)CC1,11.3%
3,CCSc1nc(O)c(C(c2cccc(OC)c2)c2c(O)nc(SCC)[nH]c2=O)c(=O)[nH]1,-58.8% (active)
4,CCOC(=O)C(C(=O)c1ccccc1)C(c1ccccc1)c1nccc2ccccc12 (stereo not drawn),-6.07%
5,COc1cccc(/C=N/Nc2ccc(S(=O)(=O)Nc3ccccc3C(=O)O)cc2[N+](=O)[O-])c1O,-74.4% (active)
6,C[C@H]1NS(=O)(=O)c2cc(Cl)ccc2O[C@@H]1c1ccccc1,4.12%
7,COc1cccc(/C=N\NC(=O)C2=NNC(=O)C2C)c1O (stereo not drawn),-72.8% (active)
8,OC(c1ccccc1)(c1ccccc1)C1CCN(CCCOc2ccccc2)CC1,-3.47%
9,CCOC(=O)C[C@H]1c2ccc(C(F)(F)F)cc2S(=O)(=O)N1c1ccccc1,2.77%
10,Cc1cc2nc(-c3ccc(F)cc3)c(Cc3ccsc3)n2c(C)c1Br,7.62%
11,CCc1nc2c(OCc3ccc(Cl)cc3Cl)cccn2c1N(C)C(=O)C(C)C,2.81%
12,Clc1ccccc1Nc1nc(NCc2cccs2)nc2ccsc12,-4.54%
13,O=C1c2ccccc2C(=O)N1CCCCCCN1C(=O)c2ccccc2C1=O,1.45%
14,CCC(c1nnnn1Cc1ccco1)N(CCc1ccccc1)Cc1cc2ccc(OC)cc2[nH]c1=O (stereo not drawn),-64.1% (active)
15,CCn1cc(/C=C2/SC(=S)NC2=O)c(C)n1,-66.5% (active)
16,O=C(CSc1nnc(SCc2ccc(Cl)cc2)s1)N/N=C/c1ccccc1Cl,-9.79%
17,Cc1ccccc1Cn1c(C)c(C(=O)NCc2cccc(C(F)(F)F)c2)sc1=O,6.94%
18,COc1ccc(C(NC(=O)C2CCN(CCCc3ccccc3)CC2)c2cccs2)cc1 (stereo not drawn),-1.92%
19,Cc1ccc(CSc2nc(-c3ccccc3)c(C#N)c(=O)[nH]2)cc1,-3.14%
20,CCOC(=O)N1CCN(C(=O)C[C@@H]2C[C@@]3(C(=O)OC)CC(C)(C)CC=C3N(Cc3ccco3)C2=O)CC1,-4.8%
21,O=[N+]([O-])c1ccc(CN2CC(N3CCC(c4ccccc4)CC3)CS2(=O)=O)cc1 (stereo not drawn),5.16%

row,Structure (SMILES),max response
1,O=C(Nc1ncc([N+](=O)[O-])s1)C1COc2ccccc2O1 (stereo not drawn),-21.4%
2,COC(=O)c1ccc2nc(-c3ccccc3)c(Cc3ccc(OC)cc3C)n2c1,-3.87%
3,O=C(/C=C/[C@H]1O[C@@H](n2ccc(=O)[nH]c2=O)[C@H](O)[C@@H]1O)NCc1ccccn1,2%
4,O=C(Cn1cnc2c(OCc3ccccc3)ncnc21)NCc1nc2ccccc2[nH]1,-52.2% (active)
5,CCOC(=O)C1=CC[C@@H](c2ccncc2)N(S(=O)(=O)c2ccc(C)cc2)C1,-0.549%
6,O=C(NCc1ccc(F)cc1)c1cc(C2CCCCN2C(=O)c2cccs2)on1 (stereo not drawn),-3.15%
7,Cc1cc(NC(=O)CSc2nnc(-c3ccco3)n2N)no1,-9.01%
8,COc1cccc2sc(N(CCCN(C)C)C(=O)C(c3ccccc3)c3ccccc3)nc12,12.8%
9,O=C(COc1ccccc1Cl)Nc1ccc(C(=O)c2ccc(C(=O)O)cc2)cc1,-70.5% (active)
10,O=c1oc2cc(O)ccc2cc1-c1ccc(F)cc1,-58.1% (active)
11,CC1Cc2[nH][nH]c(=O)c2C(C2CC2)O1 (stereo not drawn),6.96%
12,O=C1c2ccccc2S(=O)(=O)c2cc(N3CCN(c4ccccn4)CC3)ccc21,1.24%
13,CCc1nc2c(OCc3ccc(C(F)(F)F)cc3)cccn2c1N(C)C(=O)CC(C)C,9.67%
14,CS(=O)(=O)c1ccc2nc(NC(=O)c3ccc(Cl)nc3)sc2c1,-8.02%
15,CCCCCn1nnnc1-c1nc2cc3ccccc3cc2[nH]c1=O,-6.84%
16,C=CCn1c(=S)[nH]c2scc(-c3ccco3)c2c1=O,-84.2% (active)
17,O=C(Cc1c(F)cccc1Cl)Nc1ccc(-n2cnnn2)cc1,4.15%
18,O=C(NCc1cccnc1)c1cc(C2CCCCN2C(=O)CCc2ccccc2)on1 (stereo not drawn),-8.66%
19,CCN(CCN(C)C)C(=O)c1ccc2nc(C)c(N(C)C(=O)CCc3ccccc3)n2c1,10.1%
20,CC(=O)Nc1cc(-c2ccc(N3CCN(C)CC3)cc2)cn2c(-c3cccc(C(=O)N(C)C)c3)cnc12,4.25%
21,Nc1ccccc1SC(C[N+](=O)[O-])c1ccccc1 (stereo not drawn),-75.7% (active)

row,Structure (SMILES),max response
1,O=C(CNC(=O)Cc1ccccc1)N=Nc1c(O)[nH]c2ccc(Br)cc12,-6.57%
2,N#Cc1ccc(/C=C2\CCn3c2nc2cc(C(=O)O)ccc2c3=O)cc1,-10.5%
3,CCCCCNC(=O)C(c1ccc(OC)cc1)n1c(=O)c(-c2ccccc2)nc2ccccc21 (stereo not drawn),8.24%
4,Cc1ccc(C(NC(=O)C2CCN(CCOc3ccc(Cl)cc3Cl)CC2)c2ccccn2)cc1 (stereo not drawn),5.45%
5,CN(C)C(=O)c1cccc(-c2cnc3sc(NCc4ccc5c(c4)OCO5)nn23)c1,-16.9%
6,CC1(C(=O)Nc2ccc3c(c2)OCCO3)CSCC(=O)N1CCOc1ccccc1 (stereo not drawn),-1.05%
7,CCOC(=O)c1ccc2c(c1)nc(C)n2CC,0.903%
8,C[C@H]1CN([C@@H](C)CO)C(=O)CCCn2nncc2CO[C@@H]1CN(C)S(=O)(=O)c1cccc(C#N)c1,8.11%
9,COC(=O)[C@@]12C[C@@H](CC(=O)N3CCCCC3)C(=O)N(Cc3ccc4c(c3)OCO4)C1=CCC(C)(C)C2,-2.52%
10,COc1cccc(NC(=O)CN(C)C(=O)c2cc(Cl)nc3ccccc23)c1,0.592%
11,CN(C(=O)CN1CCN(c2cc(-c3ccc(OCc4ccccc4)cc3)ncn2)CC1)c1ccccc1,-25%
12,CCc1nc2ccc(C(=O)Nc3cc(-c4ccccc4)ccc3OC)cn2c1N(CC)CC(=O)N(C)C,1.18%
13,COc1ccc(CN2C[C@H]3CON(C)[C@H]3C[C@H]2c2ccc(-c3cccc(F)c3)cc2)cc1,18.3%
14,CCOC(=O)c1cc2c(=O)[nH]c(C(Cl)(Cl)Cl)nc2o1,-59.5% (active)
15,Clc1cccc(-c2nc3nc4ccccc4nc3n2Cc2ccco2)c1,-4.59%
16,Cc1cc(NC(=O)COc2ccc([N+](=O)[O-])cc2)no1,-7.69%
17,CN(C)[C@@H]1C(=O)C(C(N)=O)=C(O)[C@@]2(O)C(=O)C3=C(O)c4c(O)ccc(Cl)c4[C@@H](O)[C@H]3C[C@@H]12,-11.8%
18,COc1ccc(CCNC(=O)CN(c2ccccc2)S(=O)(=O)c2ccccc2)cc1,-3.29%
19,CCOC(=O)C1(C)CCCN(C(=O)c2ccc(F)c(Cl)c2)C1 (stereo not drawn),-14.5%
20,C1=C(N2CCOCC2)/C(=C/c2nc3ccccc3[nH]2)CC1,-77.5% (active)
21,CC1=NN(c2ccc(Cl)c(C(=O)O)c2)C(=O)/C1=C/c1ccc(-c2ccccc2[N+](=O)[O-])o1,-9.29%

row,Structure (SMILES),max response
1,Nc1ncnc2c1ncn2[C@@H]1O[C@H](C(=O)N2CCCN(Cc3ccccc3F)CC2)[C@@H](O)[C@H]1O,1.03%
2,CCOCCC(=O)Nc1ccc2c(c1)c(=O)n(C)n2-c1ccc2ccccc2c1,0.749%
3,CCOC(=O)C1C(C)C(C(C)(C)C)N(S(=O)(=O)c2ccc(C)cc2)C1c1ccccc1 (stereo not drawn),6.25%
4,Cc1ccc(NC(=O)Cn2sc3ccccc3c2=O)cc1,-87% (active)
5,Fc1ccc(/C=N/n2c(COc3ccccc3)n[nH]c2=S)cc1,5.11%
6,O=c1[nH]c(N2CCOCC2)nc2ccccc12,-4.73%
7,CC(C)C[C@H]1CNC(=S)N1C[C@H]1CCCN1C[C@H](Cc1ccc(O)cc1)N1C[C@H](Cc2ccc(O)cc2)N(CC2CCCCC2)C1=S,-6.15%
8,O=c1[nH]c2cccnc2n1-c1ccc([N+](=O)[O-])cc1,3.06%
9,O=C1NC[C@H](CCCCN2CCN(CCc3ccccc3)C(=O)C2=O)N(CC2CCCCC2)C1=O,-2.74%
10,COc1cc2ccccc2cc1C(=O)Nc1ccc(N2CCOCC2)cc1,5.82%
11,COc1ccc(NC(=O)c2sc(=O)n(Cc3ccc(S(=O)(=O)N(C)C)cc3)c2C)cc1,-4.44%
12,O=C(CSc1nc2ccccc2c(=O)[nH]1)Nc1nc(-c2ccc(Br)cc2)cs1,2.06%
13,Cc1cn([C@H]2C[C@H](O)[C@@H](/C=C/C(=O)NCCCc3ccccc3)O2)c(=O)[nH]c1=O,-0.963%
14,CCC(C(=O)NC(C)(C)C)n1c(-c2ccccc2)nc2ccccc21 (stereo not drawn),1.82%
15,CCCCC(=O)NNC(=S)NC(=O)C(c1ccccc1)c1ccccc1,-62.6% (active)
16,O=C(CNC(=O)c1ccc(Br)o1)Nc1ccccc1,-2.2%
17,CC(=O)Nc1cccc(-c2ccnc3c2CC(C)(C(=O)NCc2ccccc2)O3)c1 (stereo not drawn),0.0166%
18,COC(=O)[C@]12CCCCC=C1N(Cc1ccc(Cl)cc1Cl)C(=O)[C@H](CC(=O)NCc1cccc3ccccc13)C2,20.1%
19,COc1ccc(NC(=O)CSc2nc3ccccc3c(=O)n2C)cc1,0.885%
20,CN(C)c1cccc(NC(=O)c2ccc(-c3ccc(F)c(F)c3)c3ccoc23)c1,2.45%
